Measured values: PubChem BioAssay AID588856 (National Center for Advancing Translational Sciences (NCATS), 2011)
Out of some 410,000 compounds screened, about 3,100 (0.76%) were called active. Many of the other results were omitted from the sample, so actives are more common in it than they were. A number with no mark means an inactive call. Calls follow the shape of the dose curve; as a rule, active = well fitted cell-killing curve with a large enough effect; inactive = no such curve, though single readings can be large or run the other way.

Experiment: qHTS for Inhibitors of TGF-b: Cytotox Counterscreen
Conditions: HepG2 CAGA-GFP viability, ATP luminescence, 18 h; series mostly up to 46.1 µM; activity change, negative = cytotoxicity: at the top concentration
Method in brief: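 HepG2 CAGA-GFP cells (1000/well, DMEM with 1% FBS) received compound, then TGF-beta at 500 pg/mL final, and were incubated 18 hours at 37 degrees C. Viability was read by CellTiter-Glo luminescence. Media-only wells were set as complete cell-killing and DMSO as no toxicity.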
Potency is read from the fitted curve at half-maximal effect.

SMILES | activity change, negative = cytotoxicity [%] | Potency
C=C1CCN(C(CC(C)C)C(=O)N2CCOCC2)S(=O)(=O)c2ccccc21 (configuration not stated) | -22.3 | –
COc1ccc(-c2cn3c(n2)sc2cc(C(=O)Nc4ccccc4F)ccc23)cc1 | -25.4 | –
Cc1ccc(C)c(S(=O)(=O)c2nnn3c2nc(N2CCOCC2)c2sccc23)c1 | -0.494 | –
CCN(CC(=O)Nc1c(F)cccc1F)C(=O)c1ccc(S(=O)(=O)N2CCCCC2)cc1 | 2 | –
O=C(CCOc1ccccc1)N(Cc1cccnc1)c1nc2ccc(Cl)cc2s1 | -23.5 | –
O=C(CN1c2ccccc2S(=O)(=O)c2ccccc21)Nc1cccc(C(F)(F)F)c1 | -28.4 | –
O=C(NC1CCCCC1)C1CCC(CNS(=O)(=O)c2ccccc2)CC1 (configuration not stated) | 0.959 | –
O=C(Nc1ccc(Cl)cc1)c1cnn2c1NC(=C1CC1)C=C2C(F)F | 8.6 | –
CCOc1ccc2nc(N(CCCN(C)C)C(=O)c3ccc(C(=O)c4ccccc4)cc3)sc2c1 | – | 15.8 µM (active)
O=C(NCc1ccccc1)C(=O)NCC(c1ccco1)S(=O)(=O)c1ccc(Cl)cc1 (configuration not stated) | -15.4 | –
CCc1ccc(-c2nn(-c3ccccc3C)cc2C(=O)N2CCN(C3CCS(=O)(=O)C3)CC2)cc1 (configuration not stated) | -12 | –
CC1(C)C=Cc2c(ccc(C(=O)/C=C/c3ccccc3)c2O)O1 | -21.1 | –
Cc1ccc(Cl)cc1N1CCN(C(=O)C2CCC(CNS(=O)(=O)c3cccs3)CC2)CC1 (configuration not stated) | -0.372 | –
CCOc1n[nH]c(-c2ccccc2)n1 | -32.4 | –
COc1cc(OC)c(N(C)C(=O)c2cc3c(=O)oc4ccccc4c3s2)cc1Cl | -20 | –
O=C(Nc1ccccc1Cl)/C(Cl)=C(\Cl)S(=O)c1ccccc1 (configuration not stated) | – | 3.55 µM (active)
COC(=O)c1scc(-c2ccccc2)c1S(=O)(=O)Nc1ccccc1 | -17.3 | –
COc1ccc(CNC(=O)c2cc3c(-c4ccccc4F)nn(C)c3s2)c(OC)c1 | -22.9 | –
COc1ccccc1-c1ccnc2[nH]n(-c3ccccc3)c(=O)c12 | -6.7 | –
O=C(c1cnn2c1NC(=C1CC1)C=C2C(F)F)N1CCc2ccccc2C1 | -9.79 | –
Cc1oc2ccc(O)c(CN3CCCCC3)c2c1C(=O)Nc1cccc(C(F)(F)F)c1 | -71.8 | –

SMILES | activity change, negative = cytotoxicity [%] | Potency
CC1CCC2(CC1)N=C(c1ccccc1)C(=O)N2CC(=O)Nc1ccc(F)c(Cl)c1 (configuration not stated) | -29.1 | –
Cc1nn(C)c2c1c(C(F)(F)F)cc(=O)n2C(C)C(=O)NCc1ccc(Cl)cc1 (configuration not stated) | -0.512 | –
O=C(NC1=CC(=O)c2ccccc2C1=O)c1ccccc1 | – | 15.8 µM (active)
CCOc1ccccc1N(CC)C(=O)c1cc2ccc3cccnc3c2[nH]1 | – | 12.6 µM (active)
COc1cc(OC)c2c(C)cc(=O)oc2c1C(CCN1CCCCC1)c1ccc(N(C)C)cc1 (configuration not stated) | -34.4 | –
CN1CCN(c2oc(-c3ccc(COc4ccc(Cl)cc4)o3)nc2C#N)CC1 | -30 | –
CCc1nc2ccc(C(=O)Nc3cccc(OC)c3)cn2c1N(CCC(C)C)CCN(C)C | – | 11.2 µM (active)
Cc1ccc(CN2CCC(CNC(=O)c3cnn(-c4ccccc4Cl)c3C3CCN(C(=O)OC(C)(C)C)CC3)CC2)cc1 | – | 17.8 µM (active)
CCc1ccc2nc(N(CCCN(C)C)C(=O)c3ccc4c(c3)OCCO4)sc2c1 | – | 11.2 µM (active)
O=C(NC1CC(=O)N(c2ccc(F)cc2)C1)c1ccc(S(=O)(=O)N2CCCC2)cc1 (configuration not stated) | -8.93 | –
COCCn1c(SCC(=O)c2cc(C)ccc2C)nc2cc(C(=O)NC3CCCC3)ccc2c1=O | -6.56 | –
CN(C(=O)CSc1nc2ccc(NC(=O)COc3ccccc3)cc2s1)c1ccccc1 | -19.4 | –
COc1ccc(NC(=O)Nc2cccc(-c3noc(C)n3)c2)cc1 | -21.4 | –
O=C(c1c(Cl)cccc1Cl)N1CCN(c2cccc3[nH]ccc23)CC1 | – | 0.447 µM (active)
COc1ccccc1CN1CCC(CNC(=O)c2cnn(-c3ccccc3Cl)c2C2CCN(C(=O)OC(C)(C)C)CC2)CC1 | -60.3 | –
CCCc1cc(-c2nc(-c3ccc(C)cc3)cs2)ccn1 | – | 10 µM (active)
CCOc1ccc(OCC)c(NC(=O)CN(c2ccc(C)cc2)S(=O)(=O)c2c(C)n[nH]c2C)c1 | – | 12.6 µM (active)
NC(=O)C1CCN(C(=O)c2cccc(NC(=O)c3nsc4ccccc34)c2)CC1 | -18 | –
O=[N+]([O-])c1ccc(/C=C/c2ccc3cccnc3c2)cc1 | -53.7 | –
Cc1sc2ncn(CC(=O)N3CCN(c4ccc(F)cc4)CC3)c(=O)c2c1S(=O)(=O)N1CCN(c2ncccn2)CC1 | -13.7 | –
Cc1ccc(CNC(=O)CCc2c(C)nc3c(c(C)nn3-c3ccccc3)c2C)cc1 | -0.273 | –

SMILES | activity change, negative = cytotoxicity [%] | Potency
Cc1ccc(S(=O)(=O)NCC2CCC(C(=O)N3CCOCC3)CC2)cc1 (configuration not stated) | -27.1 | –
Cc1cc(O)ccc1-c1cc(C(=O)NCc2cc(C(F)(F)F)cc(C(F)(F)F)c2)[nH]n1 | – | 12.6 µM (active)
CN(C)Cc1cn(-c2ccccc2)nc1-c1ccccc1 | -26.4 | –
CCn1c(SCC(=O)Nc2nc(C)cs2)nnc1C(C)NC(=O)c1ccccc1 (configuration not stated) | -6.84 | –
Cc1ccc(S(=O)(=O)N2CCN(c3nc(-n4cnc5ccccc54)nc4ccccc34)CC2)cc1 | -20.3 | –
CCCc1nc2scc(-c3ccc(C)cc3)c2c(=O)n1N | 26.8 | –
OCc1cnc(SCc2ccc(F)cc2)n1Cc1ccc(F)cc1 | -24.2 | –
CCCCC(=O)N(C)c1c(CC)nc2c(OCc3ccc(S(C)(=O)=O)cc3)cccn12 | -22.7 | –
COc1cc(-c2cc3n(C)c(C)c(CCC(=O)Nc4ccc(F)cc4)c(=O)n3n2)cc(OC)c1OC | 2.54 | –
COC(=O)c1cc(C)sc1NC(=O)CC1Nc2ccccc2NC1=O (configuration not stated) | -1.34 | –
CCOC(=O)c1cnc2nc(SCc3ccccc3Cl)[nH]n2c1=O | – | 2.82 µM (active)
C=C1C=C(C(F)F)n2ncc(C(=O)NCCc3ccccc3OC)c2N1 | 9.57 | –
Cc1ccc(OS(=O)Nc2cccc3nccnc23)cc1 (configuration not stated) | – | 15.8 µM (active)
Cc1ccc(C(=O)N2CCc3cc(CNC(=O)c4ccc(Br)cc4)ccc32)cc1 | -18 | –
SCc1nc2ccc(Cl)cc2[nH]1 | -19.2 | –
CCOc1ccc(NC(=O)CN(Cc2ccccc2)S(=O)(=O)c2ccc(Cl)cc2)cc1 | -26.9 | –
CC(=O)c1ccc(NC(=O)C2CCN(S(=O)(=O)c3c(C)noc3/C=C/c3ccc(C)cc3)CC2)cc1 | 6.96 | –
CC(C)(C)OC(=O)N(Cc1ccco1)S(=O)(=O)c1ccccc1Br | 49 | –
OC(CN=c1sc2ccccc2n1CC(O)COc1ccccc1)COc1ccccc1 (configuration not stated) | – | 14.1 µM (active)
O=C(CSc1nc2ccc(Nc3nc(N4CCOCC4)nc(N4CCOCC4)n3)cc2s1)NCc1ccco1 | -31.4 | –
